Source: PubChem BioAssay
A selection: hits, their analogues and other compounds. The true share with any hit is near 2.4%.
D2 PAM-1 = positive allosteric modulators of human D2 dopamine receptor | 340,000 compounds, 0.34% hits | HEK293 T-REx D2, calcium flux, EC20 dopamine potentiation | potentiation, % at 10 µM;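 active means potentiation over 3 SD above the plate norm, cut at about 30% in these data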; further: 0% is about no effect
Target sequence (P14416 whole entry, looked up): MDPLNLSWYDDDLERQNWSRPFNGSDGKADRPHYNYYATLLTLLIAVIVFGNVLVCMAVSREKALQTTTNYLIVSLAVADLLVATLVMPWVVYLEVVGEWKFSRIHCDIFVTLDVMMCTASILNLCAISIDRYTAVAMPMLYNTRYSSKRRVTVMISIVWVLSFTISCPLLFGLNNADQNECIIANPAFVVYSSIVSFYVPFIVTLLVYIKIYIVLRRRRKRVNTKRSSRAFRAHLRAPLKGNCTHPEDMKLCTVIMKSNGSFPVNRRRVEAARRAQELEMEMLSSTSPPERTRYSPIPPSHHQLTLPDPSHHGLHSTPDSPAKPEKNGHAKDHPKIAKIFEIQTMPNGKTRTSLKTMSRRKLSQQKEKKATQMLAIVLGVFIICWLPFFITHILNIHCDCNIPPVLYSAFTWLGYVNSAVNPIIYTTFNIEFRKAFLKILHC
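Primary screen. Calcium kinetics in induced HEK293 T-REx D2 cells: compound pre-addition 180 s, EC20 dopamine, 180 s more.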
D2 antag = antagonizes the human D2 dopamine receptor; P14416; HEK293 TREx D2 cells, calcium flux, dopamine EC80; inhibition, % at 10 µM; 340,000 compounds, 2% hits; AID 485344; in the data active means inhibition above about 30%; inactive means below that, where a call was filed; further: 0% is about no effect
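Antagonism is scored as inhibition of an EC80 dopamine-evoked calcium signal in a force-coupled, tetracycline-inducible HEK293 T-REx D2 line, with compound present 180 s before agonist.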
D2 PAM-2 = positive allosteric modulators of human D2 dopamine receptor; DiscoveRx D2 beta-arrestin cells, luminescence, 90 min; 100% = 57 uM dopamine signal; potentiation, % (test concentration not listed); 360,000 compounds, 0.23% hits; AID 624464; in the data active means potentiation above about 50%; inconclusive means mostly about 30% to 49%
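PathHunter beta-arrestin assay in DiscoveRx D2 cells. Compounds were added with an EC20 of dopamine (50 nM final) for 90 min at 37 deg C. Luminescence was read 1 h after detection reagent, with 57 uM dopamine as the EC100 control.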
D2 ag-1 = human D2 receptor agonism in beta-arrestin assay; P14416; DiscoveRx PathHunter D2 beta-arrestin, luminescence, 90 min; 100% = 57 uM dopamine signal; activation, % (no concentration beside the values); 360,000 compounds, 0.084% hits; AID 624465; in the data active means activation above about 40%; inconclusive means between about 15% and that limit
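DiscoveRx PathHunter D2 beta-arrestin cells (2,100/well) attached overnight, then compound-stimulated 90 min at 37 C in HBSS/10 mM HEPES/0.1% Tween-20 buffer; beta-galactosidase complementation read by luminescence after 1 h at ambient temperature. Dopamine 57 uM final (EC100) as control.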
D2 ag-2 = agonists of human D2 dopamine receptor; P14416; HEK293 T-REx D2 cells, calcium flux agonist mode; activation, % at 2 µM; 340,000 compounds, 0.53% hits;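 active means activation over 3 SD above normal in the single-dose calcium agonist read, cut at about 30% in these data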; further: 0% is about no effect
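In this primary screen, compounds producing a positive calcium signal within 180 s of addition to tetracycline-induced, force-coupled HEK293 Trex D2 cells are flagged; cells are dye-loaded with a no-wash calcium kit beforehand.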
D3 arrestin ag = D3 receptor agonism confirmed, beta-arrestin readout | shares compounds with D2 ag-2 | DiscoveRx D3 beta-arrestin cells, luminescence, 90 min | Potency, µM (series often up to 76.9 µM), for the others: at the top dose activation, actives largely listed as activators | 2,300 compounds, 4% hits | AID 720506;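 further: potency means the concentration at half of the fitted maximal effect; 100% = dopamine control response; nearly all actives have a fitted effect of over 70% in size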
D2 ag-3 = counter-screen for D3 agonists: human D2 dopamine receptor agonism. shares compounds with D2 ag-2. DiscoveRx PathHunter D2 beta-arrestin, luminescence, 90 min; response scale: percent relative to full dopamine signal. Potency, µM (doses to about 76.9 µM), for the others: at the top dose activation, most hits filed as activators. 2,300 compounds, 5.9% hits. AID 720507; further: potency means the concentration at half of the fitted maximal effect; % of control where 0% means no effect; nearly all actives have a fitted effect of over 70% in size
* hit, by the source's call; ? = inconclusive; · = no result shown; ! = a repeat was not active. Unless noted, the call rests on the fitted dose curve; in most records, active means well fitted activation curve with a large enough effect; inconclusive means small, poorly fitted or top-dose-only effect; inactive means flat fitted curve, though single readings scatter.

SMILES | D2 PAM-1 | D2 antag | D2 PAM-2 | D2 ag-1 | D2 ag-2 | D3 arrestin ag | D2 ag-3
CC(C)(CO)NS(=O)(=O)c1ccc2c(c1)C(=O)c1cc(S(=O)(=O)NC(C)(C)CO)ccc1-2 | -5 | -8 | 0 | -1 | 3 | · | ·
COc1cccc(NC(=O)CN(C)C(=O)c2csc3c2CCCC3)c1 | · | · | -2 | 5 | · | -6% | -3%
CCOCc1cc(CN2CCN(c3ccccc3OC)CC2)c(O)c2ncccc12 | -9 | · | · | · | -1 | · | ·
CC(=NCCc1c(C)[nH]c2ccc(OC(F)(F)F)cc12)C1=C(O)CC(c2ccccc2)CC1=O (stereo not given) | -3 | 14 | 2 | 11 | 4 | -4% | 1%
O=C(CCc1nc2ccccc2c(=O)[nH]1)N1CCN(C/C=C/c2ccccc2)CC1 | -31 | 10 | -11 | 4 | 19 | 16% | ?
COc1ccc(NC(=O)C2CCCN(CCCc3ccccc3)C2)cc1OCC(C)C (stereo not given) | -26 | 80* | -47 | 13 | 75* | -11% | ?
CCCOC(=O)Nc1ccc(C(N)=O)cc1 | -5 | -6 | -5 | -1 | 0 | · | ·
COc1cccc(-n2cc(C(=O)Oc3ccc(F)cc3)c3ccccc3c2=O)c1 | -3 | · | · | · | 1 | · | ·
Cc1cc(C)cc(NC(=O)c2cc(C)nn2C)c1 | -14 | 2 | -6 | -5 | 34* | 3% | -1%
Cc1cccc(NC(=O)c2nc[nH]c2C(=O)NCc2ccccc2)c1 | -11 | -7 | -7 | -4 | 0 | -5% | -4%
Cc1ccc(S(=O)(=O)N2CCN(C(=O)COC(=O)CSc3cc(C)ccc3C)CC2)c(C)c1 | 7 | -7 | -17 | 2 | 0 | -1% | -4%
CSc1nc2ccc(NC(=O)c3ccc(=O)[nH]c3)cc2s1 | -17 | -4 | -6 | 5 | 49* | -7% | 1%
Cc1ccc(O)c(NC(=S)NC(=O)Cc2ccc(Cl)cc2)c1 | · | · | -6 | 2 | · | -7% | -2%
O=C(CSCC(=O)Nc1cccc2ccccc12)Nc1cccc2ccccc12 | · | · | -6 | 1 | · | · | ·
COc1ccc(NC(=O)c2ccc(-c3cccc(Cl)c3C)o2)cc1 | -8 | · | · | · | 0 | · | ·
CCCCCCSc1ccc(-c2nc3ccc(C)cn3c2NCc2ccccc2)cc1OC | -5 | 2 | -7 | -9 | 1 | · | ·
Cc1ccc(Nc2nc(N)nc(CN3CCN(C(=O)c4ccco4)CC3)n2)cc1Cl | -26 | 38* | 14 | ? | 67* | -4% | ?
COc1cc(C(=O)O/N=C(\N)c2ccc([N+](=O)[O-])cc2)cc(OC)c1OC | -6 | 13 | 15 | 8 | 1 | · | ·
Cc1cc(NC(=O)CCNS(=O)(=O)c2ccc3c(c2)CCCC(=O)N3)ccc1Br | 1 | · | · | · | 0 | · | ·
CC1Cc2cc(S(=O)(=O)CCC(=O)Nc3ccccc3F)ccc2N1C(=O)C1CC1 (stereo not given) | 10 | · | · | · | · | · | ·
COC(=O)[C@H](Cc1ccccc1)NS(=O)(=O)N[C@@H](Cc1ccccc1)C(=O)OC | -9 | -8 | -4 | -2 | 5 | -6% | -1%
CC1CN(C(=O)N2CCC(C(=O)N3CCN(c4ccccc4)CC3)CC2)c2cc(Cl)ccc2O1 (stereo not given) | 3 | · | · | · | 0 | · | ·
CCCn1c(N)c(C(c2ccc(C(=O)OC)cc2)N2CCN(c3ccccc3)CC2)c(=O)[nH]c1=O (stereo not given) | -8 | 16 | -5 | -1 | 48* | 5% | 11%
CCOC(=O)c1cccc(NC(=O)CCCn2nc(C)c3c(C)n(-c4ccccc4)nc3c2=O)c1 | -4 | · | · | · | · | · | ·
CCN(CC)CC(C)CNC(=O)CN1C(=O)CSc2ccc(S(=O)(=O)N3CCOCC3)cc21 (stereo not given) | -11 | -8 | -2 | 0 | 54*! | -3% | 5%
SMILES | D2 PAM-1 | D2 antag | D2 PAM-2 | D2 ag-1 | D2 ag-2 | D3 arrestin ag | D2 ag-3
O=C(Nc1cccc(S(=O)(=O)N2CCCCC2)c1)C1CCCN1S(=O)(=O)c1ccccc1F (stereo not given) | -6 | 22 | 25 | 3 | 5 | 1% | 16%
CCN1CCN(CCC(=O)Nc2ccccc2OC)CC1 | 1 | -5 | -16 | -2 | -1 | · | ·
CC(=O)c1[nH]c(C)c(C(=O)NCc2ccc(Cl)cc2)c1C | 6 | · | · | · | 0 | · | ·
O=[N+]([O-])c1ccc(O)c(-c2cc(C(F)(F)F)nc(-c3ccccc3)n2)c1 | -5 | 21 | 7 | 0 | 14 | ? | 2%
CC(C)(CO)NS(=O)(=O)c1ccc2c(c1)Cc1cc(S(=O)(=O)NC(C)(C)CO)ccc1-2 | -3 | 22 | -4 | 6 | -2 | 13% | 3%
CCOc1ccc(C2c3c(oc4ccc(C)cc4c3=O)C(=O)N2c2nc(C)c(C)s2)cc1OC (stereo not given) | 3 | · | · | · | · | · | ·
CNC(=O)c1ccc(NC(=O)CC2SC(N3CCCC3)=NC2=O)cc1 (stereo not given) | -11 | 39* | 11 | 1 | 0 | -9% | -7%
O=C(NC1CCN(S(=O)(=O)c2ccc(Cl)cc2)CC1)C1CCCCC1 | -6 | -10 | -12 | 0 | 2 | · | ·
Cc1ccc(NC(=O)CN2CCN(c3ccccc3F)CC2)cc1F | -28 | · | · | · | -3 | · | ·
CC(=O)c1c(C)oc2c1cc(O)c1ccccc12 | -23 | 2 | -7 | 0 | 0 | · | ·
CCOc1ccc(C(=O)N(Cc2nc(-c3cccc(C)c3)no2)C(C)C)cc1 | · | · | · | · | 0 | · | ·
Cc1ccc2c(C)c(C(=O)N(Cc3ccc(N(C)C)cc3)Cc3ccco3)oc2c1C | 5 | · | · | · | -1 | · | ·
C=CCNCc1cc(=O)n2c(-c3ccccc3)csc2n1 | -15 | 30 | -2 | 9 | 47* | -1% | 16%
CC(=O)N1c2ccc(S(=O)(=O)N3CCC(C(=O)Nc4ncccc4C)CC3)cc2CC1C (stereo not given) | -8 | 5 | -5 | 1 | 27 | -8% | -5%
CN(C)C1(CNC(=O)COc2ccc([N+](=O)[O-])cc2)CCCCC1 | 10 | · | · | · | -1 | · | ·
O=C(NCc1ccc(F)cc1)c1cnc(N2CCOCC2)c2ccccc12 | -8 | · | · | · | · | · | ·
